Laboratory results as given in PubChem BioAssay (NCI).
Compounds without any hit were thinned out: in the full panel of roughly 79,000, 15% have a hit. A number with no mark means an inactive call. Calls of active or inactive are those of the source. No stated cut-off is given here; in the data, active means growth inhibition above about 70%; inactive means the rest.

Assay: NCI Yeast Anticancer Drug Screen. Data for the sgs1 mgt1 strain (AID 161);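 further: 0% = growth of cultures given vehicle only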
Conditions: S. cerevisiae sgs1 mgt1 strain, at 50.0 µM, active compounds read high
Description: Growth inhibition of yeast strains with defined genetic alterations is measured as a screen for potential anti-cancer activity. Selected strains with alterations in DNA damage repair or cell cycle control were exposed to compounds and growth inhibition was measured relative to vehicle treated controls. The strain used in this assay is sgs1 mgt1

Row | SMILES | growth inhibition
1 | OC12CC/C(=N/OCc3ccccc3)CC1c1ccccc12 (stereo not given) | -29.8%
2 | CCOC(=O)CC(=O)Nc1cccc2sc3ncccc3c(=O)c12 | -4.25%
3 | O=c1sc2ncccc2n1-c1ccc([N+](=O)[O-])cn1 | 3.15%
4 | CCCC(=O)c1ccccc1 | 19.9%
5 | CN(C)NC(=O)Oc1ccc(Cl)cc1 | -11.4%
6 | CC1=NN(C(=O)c2ccccc2O)C(=O)/C1=C/c1cccc([N+](=O)[O-])c1 | 37.1%
7 | COc1cccc(/C=C2/C(=O)N(c3ccc([N+](=O)[O-])cc3)N=C2C)c1 | 37.9%
8 | CC[n+]1ccc2cc(OC)c(OC)cc2c1Cc1ccc(OC)c(OC)c1 | -5.85%
9 | COc1ccc(C(=O)c2ccccc2)c(O)c1 | -10.6%
10 | CCOC(=O)C1CSC(c2ccccc2)=N1 (stereo not given) | -2.35%
11 | IC1CCC2OC1CCC2I (stereo not given) | -3.85%
12 | COc1ccc2c(c1)C(=O)OCCC2 | -26.6%
13 | CC(=O)NS(=O)(=O)c1ccc(NC(=O)COC(=O)c2cccc3c(=O)c4ccccc4[nH]c23)cc1 | -48.6%
14 | O=C(O)C(=O)O.[NH-]CC(O)CN(CC(O)CO)c1ccccc1.[Pt+2] (stereo not given) | 6.85%
15 | CCC(CC)C(=O)OCCOCCOC | 14.9%
16 | CC1(C)N=C(C2CCCN2C(=O)OCc2ccccc2)OC1=O (stereo not given) | -38.1%
17 | O=P(c1ccccc1)(c1ccccc1)N1CC1c1ccccc1 (stereo not given) | 3.2%
18 | O=C1CN(Cc2ccc(Cl)cc2)CC(=O)N2CCCN12 | 19.7%
19 | O=C(c1nc2ccc(Cl)cc2[nH]c1=O)C(O)c1ccccc1 (stereo not given) | 39.4%
20 | CCN(/N=C1\CC2C=CCN(C2)C(=O)Cc2c1[nH]c1ccccc21)S(=O)(=O)c1ccc(C)cc1 (stereo not given) | 39.2%

Row | SMILES | growth inhibition
21 | CCOC(=O)C(/C(=N\NC(=O)OC)C(=O)Nc1cc(OC)ccc1OC)c1cnc2ccccc2n1 (stereo not given) | -45.4%
22 | Cc1cnc2[nH]c(-c3ccccc3)cc(=O)c2c1 | -0.9%
23 | CC(C)(C)c1ccc(OCCOCCCl)c(Cl)c1 | 14.6%
24 | COc1cc(C[C@H]2C(=O)OCC2Cc2ccc(OC)c(OC)c2)ccc1O (stereo not given in full) | -26.9%
25 | c1ccc(C2=C([P+](c3ccccc3)(c3ccccc3)c3ccccc3)CCO2)cc1 | 98.7% (active)
26 | CSC(SC)[P+](c1ccccc1)(c1ccccc1)c1ccccc1 | 90.7% (active)
27 | CCOC(=O)CC(=O)c1ccc(Cl)cc1 | 11.4%
28 | C/C(CC1CCCCC1)=N\NC(N)=O | -5.8%
29 | O=C(c1ccccc1)c1ccc(N2CCOCC2)cc1 | 24.4%
30 | CCOc1ccc2[nH]c(C)c(CC(=O)O)c2c1 | -13.5%
31 | CCCCCC(O)(CCCC)CCCCC | 1.85%
32 | c1ccc(Oc2ccc(-c3ccccc3)cc2)cc1 | 1.8%
33 | CC(=NNC(=S)Nc1ccccc1)c1cccc(C(C)=NNC(=S)Nc2ccccc2)n1 | -0.8%
34 | COC(=O)COC(=O)C1C(C(N)=O)N(CC(=O)OC)CCN1CC(=O)OC (stereo not given) | -27.4%
35 | Cc1nn(C(N)=S)c(C)c1N=Nc1ccc(Cl)cc1 | 10.8%
36 | CC(C)NS(=O)(=O)c1ccc(Cl)cc1 | 12.4%
37 | CC(C)CC(NC(=O)OC(C)(C)C)C(=O)NC(Cc1c[nH]c2ccccc12)C(=O)NN (stereo not given) | 29.4%
38 | COc1cc2c(cc1C)C(C)(C)CCC2(C)C | -3.1%
39 | COC(=O)c1ccccc1C1CN=NC12Cc1cccc(C)c1C2=O (stereo not given) | 64.8%
40 | Oc1ccc(-c2c3ccccc3c(-c3ccc(OCCBr)cc3)c3ccccc23)cc1 | -9.9%
